Where “and” joins values, the source holds several entries; their conditions need not be identical. Equal entries are not always repeated. Structures can show the parent of a compound that is named as a salt. About 620 (11%) of roughly 5,800 compounds showed activity. Shown is part of a subset that was picked to be rich in actives. Unmarked numbers belong to inactive results.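 Rule for the calls: active = score above a cut-off or among the top three wells of a plate; in these data no inactive exceeds 0.85.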
Tested on: primary human hepatic stellate cells (donor 1)
Experiment: scaled lipid accumulation score (0 = DMSO-like, 1 = nortriptyline-like); higher = stronger HSC inactivation (lipid re-accumulation), active = hit call of the paper
Settings: 48 h
Procedure: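 Primary lipid accumulation screen in primary human hepatic stellate cell myofibroblasts (donor 1, passage 8) in 384-well plates. 100 nL of library compound was pin-transferred into 30 µL medium in duplicate, and cells were treated for 48 h. The 'Scaled' score combines distance from plate baseline, toxicity and reproducibility penalties, and is normalised to nortriptyline (positive) and DMSO (negative) controls on each plate. A hit is defined as scaled >0.85 or among the top 3 wells per plate.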

[1] = library stock concentration: 10 mM
[2] = library stock concentration: 1 mM
[3] = library stock concentration: 3.33 mM
[4] = library stock concentration: 6.4 mM
[5] = library stock concentration: 80 uM
[6] = library stock concentration: 400 uM
[7] = library stock concentration: 2 mM

## Cc1cc2c(cc1Cl)N(C(=O)Nc1ccnc3ccccc13)CC2
[1]
  scaled lipid accumulation score: 1.08 (active)

## Cn1ccc2cc3c(cc21)CCN3C(=O)Nc1cccnc1
[1]
  scaled lipid accumulation score: ≤ 0 and ≤ -0.006

## Cc1cc2c(cc1Cl)N(C(=O)Nc1ccc(Oc3cccnc3C)nc1)CC2
[1]
  scaled lipid accumulation score: 0.832

## CC(=Nc1ccccc1N)c1c(C)cc(=O)n(O)c1O
[1]
  scaled lipid accumulation score: ≤ 0

## CCCCCCCCCCCCCCCCOC[C@H](COP(=O)([O-])OCC[N+](C)(C)C)OC(=O)CCC [Butanoyl PAF]
[2]
  scaled lipid accumulation score: ≤ 0

## CO[C@H]1C[C@@H]2CC[C@@H](C)[C@@](O)(O2)C(=O)C(=O)N2CCCC[C@H]2C(=O)O[C@H]([C@H](C)C[C@@H]2CC[C@H](n3cnnn3)[C@H](OC)C2)CC(=O)[C@H](C)/C=C(\C)[C@@H](O)[C@@H](OC)C(=O)[C@H](C)C[C@H](C)/C=C/C=C/C=C/1C [Zotarolimus(ABT-578)]
[3]
  scaled lipid accumulation score: 0.109
[1]
  scaled lipid accumulation score: ≤ 0

## OC[C@H]1NC[C@@H](O)[C@@H](O)[C@@H]1O [1-Deoxymannojirimycin hydrochloride]
[1]
  scaled lipid accumulation score: ≤ -0.006
Library stock concentration: 25.1 mM
  scaled lipid accumulation score: ≤ -0.012

## CCCCC(C)(C)[C@H](O)/C=C/[C@H]1C=CC(=O)[C@@H]1C/C=C\CCCC(=O)O [16,16-dimethyl Prostaglandin A2]
[2]
  scaled lipid accumulation score: ≤ 0

## C#C[C@]1(O)CC[C@H]2[C@@H]3CCC4=CC(=O)CC[C@@H]4[C@H]3CC[C@@]21CC [Levonorgestrel]
[2]
  scaled lipid accumulation score: ≤ 0
[3]
  scaled lipid accumulation score: ≤ 0
[4]
  scaled lipid accumulation score: 0.107
[1]
  scaled lipid accumulation score: 0.727

## C#C[C@]1(O)CCC2C3CCC4=CC(=O)CC[C@@H]4C3CC[C@@]21CC (stereo not given in full) [Norgestrel]
[4]
  scaled lipid accumulation score: 1.05 (active)

## C#CC1(O)CC[C@H]2[C@@H]3CCC4=CC(=O)CC[C@@H]4[C@H]3CC[C@@]21CC (stereo not given in full) [Norgestrel]
[2]
  scaled lipid accumulation score: 0.037
[1]
  scaled lipid accumulation score: 0.03

## C#C[C@]1(O)CC[C@H]2[C@@H]3CCC4=CC(=O)CC[C@@H]4[C@H]3CC[C@@]21CC [Norgestrel-(-)-D]
  scaled lipid accumulation score: ≤ 0

## C#C[C@]1(O)CC[C@H]2[C@@H]3CCC4=CC(=O)CC[C@@H]4[C@H]3CC[C@@]21CC
[1]
  scaled lipid accumulation score: 0.195

## Nc1nc2c(nc(O)n2[C@@H]2O[C@H](CO)[C@@H](O)[C@H]2O)c(=O)[nH]1 [8-hydroxy Guanosine]
[2]
  scaled lipid accumulation score: ≤ 0

## CCCCC[C@H](O)/C=C/[C@@H]1[C@H]2C/C(=C\CCCC(=O)O)C[C@H]2C[C@H]1O [5-cis Carbaprostacyclin]
[2]
  scaled lipid accumulation score: ≤ 0

## O=C1OC[C@H](Cc2cccc(O)c2)[C@H]1Cc1cccc(O)c1
[2]
  scaled lipid accumulation score: ≤ 0

## O=C(Nc1cccc(Nc2nccc(Nc3cccc(C(F)(F)F)c3)n2)c1)C1CC1 [Aurora Kinase Inhibitor III]
[3]
  scaled lipid accumulation score: 0.0325

## COc1cc(OC)cc(-c2cc3cnc(N)nc3nc2NC(=O)NC(C)(C)C)c1
[1]
  scaled lipid accumulation score: ≤ 0

## CCN(CC)CCCCNc1ncc2c(n1)N(C)C(=O)N(c1c(Cl)c(OC)cc(OC)c1Cl)C2
[5]
  scaled lipid accumulation score: ≤ -0.008
[6]
  scaled lipid accumulation score: ≤ -0.008
[7]
  scaled lipid accumulation score: ≤ -0.001
[1]
  scaled lipid accumulation score: 0.416

## CCN(CC)CCNC(=O)COc1ccc(OC)cc1 [Mefexamide]
Library stock concentration: 6.3 mM
  scaled lipid accumulation score: 0.018
[1]
  scaled lipid accumulation score: ≤ 0

## CCN(CC)CCCCNc1ncc2cc(-c3cc(OC)cc(OC)c3)c(NC(=O)NC(C)(C)C)nc2n1 [listing 1 of 3 here]
[7]
  scaled lipid accumulation score: 1.12 (active)
[1]
  scaled lipid accumulation score: 1.22 (active)

## CCN(CC)CCCCNc1ncc2cc(-c3cc(OC)cc(OC)c3)c(NC(=O)NC(C)(C)C)nc2n1 [listing 2 of 3 here]
[5]
  scaled lipid accumulation score: ≤ 0
[6]
  scaled lipid accumulation score: ≤ 0

## CCN(CC)CCCCNc1ncc2cc(-c3cc(OC)cc(OC)c3)c(NC(=O)NC(C)(C)C)nc2n1 [listing 3 of 3 here]
[3]
  scaled lipid accumulation score: 1.34 (active)
[1]
  scaled lipid accumulation score: 1.01 (active)

## CCN(CC)CCNC(=O)COc1ccc(OC)cc1 [Mefexamide hydrochloride]
  scaled lipid accumulation score: ≤ 0

## CCCCCCCCCCCCCC=CC(O)C(CO)NC(=O)CCCCCCCCCCCCCCCCCCCCCCC (stereo not given) [Lignoceric Ceramide]
[2]
  scaled lipid accumulation score: ≤ 0

## Nc1nc2ccc(Cl)cc2n2c(-c3ccccc3)nnc12
[1]
  scaled lipid accumulation score: 0.049

## CCCCC#Cc1nc(NC)c2ncn([C@@H]3O[C@H](CO)[C@@H](O)[C@H]3O)c2n1
[1]
  scaled lipid accumulation score: ≤ 0 and ≤ -0.006

## CC(C(C)N1CC(=O)NC(=O)C1)N1CC(=O)NC(=O)C1 (stereo not given)
Library stock concentration: 17.7 mM
  scaled lipid accumulation score: ≤ -0.012

## C=N[C@@H](C(=O)N[C@@H]1C(=O)N2[C@@H]1SC(C)(C)[C@@H]2C(=O)O)c1ccccc1 [Metampicillin sodium salt]
  scaled lipid accumulation score: ≤ 0

## CC(=O)Oc1c(C)cccc1C(=O)O
[1]
  scaled lipid accumulation score: ≤ 0

## CCCCC[C@@](C)(O)/C=C/[C@@H]1[C@@H](C/C=C\CCCC(=O)OC)[C@@H](O)C[C@H]1O [15(R)-15-methyl Prostaglandin F2.alpha. methyl ester]
[2]
  scaled lipid accumulation score: ≤ 0

## Cn1cc(CNCC2CCN(c3ncc(C(=O)NO)cn3)CC2)c2ccccc21 [listing 1 of 2 here]
[3]
  scaled lipid accumulation score: 0.478

## Cn1cc(CNCC2CCN(c3ncc(C(=O)NO)cn3)CC2)c2ccccc21 [listing 2 of 2 here]
[1]
  scaled lipid accumulation score: 0.985 (active)

## CN1CCc2c(c3ccccc3n2Cc2ccc(C(=O)NO)cc2)C1 [Tubastatin A HCl]
[3]
  scaled lipid accumulation score: ≤ 0
[1]
  scaled lipid accumulation score: 0.218

## CN1CCc2c(c3ccccc3n2Cc2ccc(C(=O)NO)cc2)C1 [Tubastatin A]
[3]
  scaled lipid accumulation score: ≤ 0
[1]
  scaled lipid accumulation score: ≤ 0

## O=C(C[S+]([O-])Cc1ccco1)NC/C=C\COc1cc(CN2CCCCC2)ccn1 (stereo not given) [Lafutidine]
[3]
  scaled lipid accumulation score: ≤ 0
[1]
  scaled lipid accumulation score: ≤ 0

## CC(COc1ccccc1Cc1ccccc1)N1CCCCC1.O=P(O)(O)O (stereo not given)
[1]
  scaled lipid accumulation score: 1.02 (active)

## N=C(CC(O)COc1ccccc1-c1ccccc1)N1CCCCC1 (stereo not given)
[1]
  scaled lipid accumulation score: 0.781

## C=CCc1ccccc1OCC(O)CNC(C)C (stereo not given) [Alprenolol HCl]
Library stock concentration: 8 mM
  scaled lipid accumulation score: 0.203

## C=CCc1ccccc1OCC(O)CNC(C)C (stereo not given) [Alprenolol hydrochloride]
  scaled lipid accumulation score: 0.634
[1]
  scaled lipid accumulation score: 0.5

## O=c1ncc(F)c[nH]1 [5-fluoro-2-pyrimidone]
[1]
  scaled lipid accumulation score: ≤ 0

## CC1CCN=C(N)C1 (stereo not given) [2-Imino-4-methylpiperidine (acetate)]
[2]
  scaled lipid accumulation score: 0.011

## N#C/C(=C\c1ccc(O)c(O)c1)C(=O)NCCCCc1ccccc1
[1]
  scaled lipid accumulation score: ≤ 0

## CCCCCOc1ccccc1C(O)CC#CCCCC(=O)OC (stereo not given)
[2]
  scaled lipid accumulation score: 0.022

## CN1CCC[C@@H]1Cc1c[nH]c2ccc(CCS(=O)(=O)c3ccccc3)cc12 [Eletriptan hydrobromide]
[1]
  scaled lipid accumulation score: 0.624

## CNS(=O)(=O)CCc1ccc2[nH]cc(C3CCN(C)CC3)c2c1 [Naratriptan]
[3]
  scaled lipid accumulation score: ≤ 0
[1]
  scaled lipid accumulation score: ≤ 0

## CN1CCC[C@@H]1Cc1c[nH]c2ccc(CCS(=O)(=O)c3ccccc3)cc12 [Eletriptan HBr]
[3]
  scaled lipid accumulation score: 0.194
[1]
  scaled lipid accumulation score: 0.202

## CNS(=O)(=O)CCc1ccc2[nH]cc(C3CCN(C)CC3)c2c1 [Naratriptan hydrochloride]
[1]
  scaled lipid accumulation score: 0.019

## Br.CN1CCC[C@@H]1Cc1c[nH]c2ccc(CCS(=O)(=O)c3ccccc3)cc12 [Eletriptan hydrobromide]
[1]
  scaled lipid accumulation score: 0.912 (active)

## COC(=O)N[C@H](C(=O)N1CCC[C@H]1c1ncc(-c2ccc(-c3ccc(-c4cnc([C@@H]5CCCN5C(=O)[C@@H](NC(=O)OC)C(C)C)[nH]4)cc3)cc2)[nH]1)C(C)C [listing 1 of 2 here]
[1]
  scaled lipid accumulation score: 1.04 (active)

## COC(=O)N[C@H](C(=O)N1CCC[C@H]1c1ncc(-c2ccc(-c3ccc(-c4cnc([C@@H]5CCCN5C(=O)[C@@H](NC(=O)OC)C(C)C)[nH]4)cc3)cc2)[nH]1)C(C)C [listing 2 of 2 here]
[3]
  scaled lipid accumulation score: 0.322

## CCCCC[C@H](O)/C=C/[C@@H]1C2C[C@H](CCCCC(=O)O)O[C@@H]2C[C@H]1O (stereo partly drawn) [6.beta.-Prostaglandin I1]
[2]
  scaled lipid accumulation score: 0.004

## CC(N)(Cc1ccc(O)c(O)c1)C(=O)O (stereo not given)
[1]
  scaled lipid accumulation score: ≤ 0

## CC(C)CN1CCC(CNCc2ccc(C#CC(C)(C)O)s2)CC1
[1]
  scaled lipid accumulation score: 0.671 (active)

## Cc1c(C)c2c(c(C)c1O)CCC(C)(CCCC(C)C(=O)O)O2 (stereo not given)
[2]
  scaled lipid accumulation score: ≤ 0

## C[C@H]1C[C@H]2[C@@H]3CCC4=CC(=O)C=C[C@]4(C)[C@H]3C(=O)C[C@]2(C)[C@@]1(O)C(=O)CO [Meprednisone]
[3]
  scaled lipid accumulation score: 0.055
[1]
  scaled lipid accumulation score: ≤ 0

## Cc1cc(NC(=O)Nc2ccc(N(C)C)cc2)c2cc(F)cc(F)c2n1
[3]
  scaled lipid accumulation score: 0.007
[1]
  scaled lipid accumulation score: 0.001 and ≤ -0.006

## Cc1ccc(F)c(NC(=O)Nc2ccc(-c3cccc4[nH]nc(N)c34)cc2)c1 [Linifanib (ABT-869)]
[3]
  scaled lipid accumulation score: ≤ 0
[1]
  scaled lipid accumulation score: ≤ 0

## Cc1ccc(F)c(NC(=O)Nc2ccc(-c3cccc4[nH]nc(N)c34)cc2)c1 [listing 1 of 2 here]
[5]
  scaled lipid accumulation score: 0.001
[6]
  scaled lipid accumulation score: ≤ -0.009 and ≤ -0.005
[7]
  scaled lipid accumulation score: 0.233 and 0.419
[1]
  scaled lipid accumulation score: 0.446

## Cc1ccc(F)c(NC(=O)Nc2ccc(-c3cccc4[nH]nc(N)c34)cc2)c1 [listing 2 of 2 here]
[1]
  scaled lipid accumulation score: 1.08 (active)

## CCCCCCCCCCCCC(=O)NC1CCOC1=O [N-tridecanoyl-L-Homoserine lactone]
[2]
  scaled lipid accumulation score: ≤ 0

## COc1cccc(C=NCCN=Cc2cccc(OC)c2[O-])c1[O-].[Cl-].[Mn+3]
[3]
  scaled lipid accumulation score: ≤ 0
[1]
  scaled lipid accumulation score: 0.234

## Cc1ccc(/C=N/NC(=O)c2ccccc2Oc2ccccc2)o1
[1]
  scaled lipid accumulation score: ≤ -0.001

## CN(C)C(=O)n1nnnc1Cc1ccc(-c2ccccc2)cc1
[1]
  scaled lipid accumulation score: 0.554

From the supplement of paper PMC9135407
